Reference: PubChem BioAssay (NCI)
The panel holds about 83,000 compounds, 20% with a hit somewhere; the sample as a whole holds those more often.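 Results are percent growth after 48 hours of single-concentration exposure. 100 means growth as in untreated cells, lower positive values show inhibition; negative values down to -100 show cell death.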 Calls of active or inactive are those of the source. Rule for the calls: active = growth percent below 10; inactive = the rest.

Columns and labels:
Test in all cases: NCI-60 one-dose screen, 48 h (100 = growth as untreated, 0 = no growth, -100 = all killed)
Details in all cases: 10 µM unless noted
RPMI-8226 leukemia = tested on: RPMI-8226 leukemia
OVCAR-8 ovarian = tested on: OVCAR-8 ovarian
OVCAR-5 ovarian = tested on: OVCAR-5 ovarian
OVCAR-4 ovarian = tested on: OVCAR-4 ovarian
SK-OV-3 ovarian = tested on: SK-OV-3 ovarian
IGROV1 ovarian = tested on: IGROV1 ovarian
OVCAR-3 ovarian = tested on: OVCAR-3 ovarian
HS 578T breast = tested on: HS 578T breast
T-47D breast = tested on: T-47D breast
NCI/ADR-RES ovarian = tested on: NCI/ADR-RES ovarian

Measured: growth

OCCNc1nc(NCCO)nc(Nc2ccc(C3=NN(c4ccc(Cl)cc4)C(c4ccc(Cl)cc4)C3)cc2)n1 (stereo not given)
inactive: RPMI-8226 leukemia 27.7% | OVCAR-8 ovarian 65.3% | OVCAR-5 ovarian 110% | OVCAR-4 ovarian 65.6% | SK-OV-3 ovarian 84.1% | IGROV1 ovarian 78.9% | OVCAR-3 ovarian 40.7% | HS 578T breast 62% | T-47D breast 55.8%

CCOC(=O)NC(Cc1ccccc1)c1ccccc1 (stereo not given)
inactive: RPMI-8226 leukemia 98.2% | OVCAR-8 ovarian 104% | OVCAR-5 ovarian 106% | OVCAR-4 ovarian 106% | SK-OV-3 ovarian 108% | IGROV1 ovarian 103% | OVCAR-3 ovarian 119% | HS 578T breast 102% | T-47D breast 99.6%

C/C(=N\NC(=O)c1ccncc1)c1ccc(N)cc1
inactive: RPMI-8226 leukemia 97.5% | OVCAR-8 ovarian 101% | OVCAR-5 ovarian 107% | OVCAR-4 ovarian 94.4% | SK-OV-3 ovarian 101% | IGROV1 ovarian 97.4% | OVCAR-3 ovarian 105% | HS 578T breast 96.8% | NCI/ADR-RES ovarian 111% | T-47D breast 83.8%

CC(C)(C)c1ccc(O)c(Cc2cc(C(C)(C)C)ccc2O)c1
inactive: RPMI-8226 leukemia 47.7% | OVCAR-8 ovarian 90.3% | OVCAR-5 ovarian 120% | OVCAR-4 ovarian 95.6% | SK-OV-3 ovarian 102% | IGROV1 ovarian 101% | OVCAR-3 ovarian 103% | HS 578T breast 93.3% | NCI/ADR-RES ovarian 100% | T-47D breast 78.6%

C=C1C(=O)O[C@H]2[C@H]1CC/C(COC(=O)c1cccnc1N)=C\CC[C@@]1(C)O[C@@H]21
inactive: OVCAR-8 ovarian 14.9% | OVCAR-5 ovarian 36.1% | OVCAR-4 ovarian 54.7% | SK-OV-3 ovarian 71.3% | IGROV1 ovarian 13.8% | HS 578T breast 28.9% | NCI/ADR-RES ovarian 31.9% | T-47D breast 50.7%
active: RPMI-8226 leukemia -19.2% | OVCAR-3 ovarian -4.59%

O=C(NCc1ccccc1)c1ccc2c(c1)NC(=O)[C@@H]1CCCN21
inactive: RPMI-8226 leukemia 105% | OVCAR-8 ovarian 106% | OVCAR-5 ovarian 100% | OVCAR-4 ovarian 112% | SK-OV-3 ovarian 111% | IGROV1 ovarian 104% | OVCAR-3 ovarian 101% | HS 578T breast 90.7% | NCI/ADR-RES ovarian 98.3% | T-47D breast 108%

C=CCn1c(SCC(=O)Nc2ccc(C(=O)/C=C/c3ccc(Cl)cc3)cc2)nnc1-c1cc(OC)c(OC)c(OC)c1
inactive: RPMI-8226 leukemia 28.7% | OVCAR-8 ovarian 91.6% | OVCAR-5 ovarian 116% | OVCAR-4 ovarian 87.9% | SK-OV-3 ovarian 109% | IGROV1 ovarian 99.5% | OVCAR-3 ovarian 91.9% | HS 578T breast 87.8% | T-47D breast 78.9%

C=C1C(=O)O[C@H]2[C@H]1CC/C(COC(=O)CCCCC(=O)OC/C1=C/CC[C@@]3(C)O[C@H]3[C@H]3OC(=O)C(=C)[C@@H]3CC1)=C\CC[C@@]1(C)O[C@@H]21
inactive: OVCAR-8 ovarian 49.7% | OVCAR-5 ovarian 115% | OVCAR-4 ovarian 82.3% | SK-OV-3 ovarian 85.6% | IGROV1 ovarian 39.4% | OVCAR-3 ovarian 18.6% | HS 578T breast 82.7% | NCI/ADR-RES ovarian 87.5% | T-47D breast 38.6%
active: RPMI-8226 leukemia 5.66%

Nc1c(C(=O)Nc2ccccn2)sc2nc3c(cc12)CCCCC3
active: OVCAR-3 ovarian -3.52%
inactive: RPMI-8226 leukemia 11.4% | OVCAR-8 ovarian 19.1% | OVCAR-5 ovarian 39.6% | OVCAR-4 ovarian 53.5% | SK-OV-3 ovarian 36.2% | IGROV1 ovarian 44.9% | HS 578T breast 30.5% | T-47D breast 36.4%

CCCCc1n(Cc2ccc3ccccc3c2)c2ccccc2[n+]1Cc1ccc2ccccc2c1
active: RPMI-8226 leukemia -37.9% | OVCAR-8 ovarian -76.7% | OVCAR-5 ovarian -94.1% | OVCAR-4 ovarian -90.7% | SK-OV-3 ovarian -65.5% | IGROV1 ovarian -80.1% | OVCAR-3 ovarian -87.8% | HS 578T breast -61.5% | T-47D breast -62.1%

CCSc1ccc(C2C(Br)C(=O)N2c2cc(OC)c(OC)c(OC)c2)cc1 (stereo not given)
active: RPMI-8226 leukemia 9.73% | OVCAR-3 ovarian 3.63% | HS 578T breast 8.62%
inactive: OVCAR-8 ovarian 17.4% | OVCAR-5 ovarian 31.1% | OVCAR-4 ovarian 38.3% | SK-OV-3 ovarian 21.8% | IGROV1 ovarian 29.1% | T-47D breast 67.4%

N#Cc1c(-c2ccc(F)cc2)nc(N=Nc2c(O)[nH]c3ccc(Cl)cc23)nc1N1CCOCC1
inactive: RPMI-8226 leukemia 80.1% | OVCAR-8 ovarian 19.1% | OVCAR-5 ovarian 84.5% | SK-OV-3 ovarian 17.2% | IGROV1 ovarian 29.3% | OVCAR-3 ovarian 21.6% | HS 578T breast 15.5% | NCI/ADR-RES ovarian 16.4% | T-47D breast 46.7%
active: OVCAR-4 ovarian -37.7%

CN(C)CSc1nc2ccccc2s1
inactive: RPMI-8226 leukemia 98.7% | OVCAR-8 ovarian 104% | OVCAR-5 ovarian 93.6% | OVCAR-4 ovarian 102% | SK-OV-3 ovarian 84.7% | IGROV1 ovarian 83.7% | OVCAR-3 ovarian 99.9% | HS 578T breast 116% | NCI/ADR-RES ovarian 102% | T-47D breast 86.7%

CN(C)C(CNc1oc(-c2cccc3ccccc23)nc1C#N)c1ccco1 (stereo not given)
inactive: RPMI-8226 leukemia 87.8% | OVCAR-8 ovarian 96.4% | OVCAR-5 ovarian 94.6% | OVCAR-4 ovarian 83.2% | SK-OV-3 ovarian 104% | IGROV1 ovarian 95.7% | OVCAR-3 ovarian 96.2% | HS 578T breast 89.6% | T-47D breast 72%

Nc1ccc2c(c1)C(=O)C(=O)c1c-2nc2ccccn12
active: OVCAR-8 ovarian 8.18% | OVCAR-5 ovarian -47.4% | OVCAR-4 ovarian -95.4% | IGROV1 ovarian -40.3% | OVCAR-3 ovarian -19.8% | HS 578T breast -6.56% | T-47D breast -53.5%
inactive: RPMI-8226 leukemia 14.7% | SK-OV-3 ovarian 30.7%

CC[C@]12C=CCN3CC[C@@]4(c5ccc(OC)cc5N(C)[C@H]4[C@@](O)(C(=O)OC)[C@@H]1OC(=O)CCC(=O)O[C@H]1CC[C@H]4[C@@H]5CC[C@H]6CC(=O)CC[C@]6(C)[C@H]5CC[C@]14C)[C@@H]32
active: RPMI-8226 leukemia 0.329% | T-47D breast 8.78%
inactive: OVCAR-8 ovarian 25.7% | OVCAR-5 ovarian 34.6% | OVCAR-4 ovarian 36.6% | SK-OV-3 ovarian 35.3% | IGROV1 ovarian 28.6% | OVCAR-3 ovarian 23.8% | NCI/ADR-RES ovarian 25.4%

COc1cc2cc(c1Cl)N(C)C(=O)C[C@H](OC(=O)[C@H](C)N(C)C(=O)CCS)C[C@]1(C)O[C@H]1[C@H](C)[C@@H]1C[C@@](O)(NC(=O)O1)[C@H](OC)/C=C/C=C(\C)C2
inactive: RPMI-8226 leukemia 24.4% | OVCAR-8 ovarian 13.7% | OVCAR-5 ovarian 44% | OVCAR-4 ovarian 28.8% | SK-OV-3 ovarian 18.7% | IGROV1 ovarian 18.5% | NCI/ADR-RES ovarian 10.5% | T-47D breast 61.2%
active: OVCAR-3 ovarian -4.97%

COc1cc(C2CC(c3ccc(Nc4nc(NCCO)nc(NCCO)n4)cc3)=NN2c2cc(Cl)cc(Cl)c2)cc(OC)c1OC (stereo not given)
inactive: OVCAR-8 ovarian 11.9% | OVCAR-5 ovarian 54.6% | SK-OV-3 ovarian 108% | NCI/ADR-RES ovarian 53.1% | T-47D breast 75.4%
active: RPMI-8226 leukemia -13.8% | OVCAR-4 ovarian -20.1% | IGROV1 ovarian 4.18% | OVCAR-3 ovarian -22.5%

N#Cc1ccc(N2Cc3cc(Cl)ccc3OC3=C2C(=O)N(Cc2ccc(F)cc2)C3=O)cc1
active: RPMI-8226 leukemia -21.8% | OVCAR-8 ovarian -26.9% | OVCAR-5 ovarian -1.59% | OVCAR-4 ovarian -25.8% | IGROV1 ovarian -5.53% | OVCAR-3 ovarian -89% | T-47D breast -70.3%
inactive: SK-OV-3 ovarian 102% | NCI/ADR-RES ovarian 10.1%

Nc1ccc(C(=O)Nc2cccc(C(=O)Nc3ccc4c(O)c(N=Nc5ccc(N=Nc6ccc(S(=O)(=O)O)cc6)cc5)c(S(=O)(=O)O)cc4c3)c2)cc1
inactive: RPMI-8226 leukemia 103% | OVCAR-8 ovarian 110% | OVCAR-5 ovarian 106% | OVCAR-4 ovarian 101% | SK-OV-3 ovarian 101% | IGROV1 ovarian 102% | OVCAR-3 ovarian 107% | NCI/ADR-RES ovarian 99.2% | T-47D breast 108%

COc1ccc(C2N(c3cc(OC)c(OC)c(OC)c3)C(=O)C2(F)F)cc1F (stereo not given)
inactive: RPMI-8226 leukemia 20.8% | OVCAR-8 ovarian 44.1% | OVCAR-5 ovarian 78.7% | OVCAR-4 ovarian 58.3% | SK-OV-3 ovarian 75.5% | IGROV1 ovarian 44.2% | OVCAR-3 ovarian 17.6% | NCI/ADR-RES ovarian 32.9% | T-47D breast 65.7%

C#C[C@@]1(O)[C@@H](CO)O[C@@H](n2cc(F)c3c(N)ncnc32)[C@@H]1O
active: RPMI-8226 leukemia 5.11% | OVCAR-8 ovarian 9.54% | OVCAR-5 ovarian 9.96% | OVCAR-4 ovarian 4.75% | SK-OV-3 ovarian -7.75% | IGROV1 ovarian -17.4% | T-47D breast -13.8%
inactive: OVCAR-3 ovarian 10.9% | HS 578T breast 28.4%

COc1ccc(-c2cc(-c3nnc(SCC(=O)Nc4ccc(/C(C)=N\O)cc4)n3-c3ccccc3)c3cc(OC)ccc3n2)cc1
inactive: RPMI-8226 leukemia 66.7% | OVCAR-8 ovarian 75.8% | OVCAR-5 ovarian 102% | OVCAR-4 ovarian 92.1% | SK-OV-3 ovarian 79.9% | IGROV1 ovarian 39.6% | OVCAR-3 ovarian 77.4% | NCI/ADR-RES ovarian 71.3% | T-47D breast 45.4%

c1ccc2nc(N3CCOCC3)c(N3CCCCC3)nc2c1
inactive: RPMI-8226 leukemia 96.9% | OVCAR-8 ovarian 102% | OVCAR-5 ovarian 105% | OVCAR-4 ovarian 97.6% | SK-OV-3 ovarian 101% | IGROV1 ovarian 107% | OVCAR-3 ovarian 103% | HS 578T breast 96.9% | T-47D breast 75.9%

Nc1ccc(C2=NN(C(=O)c3cc(-c4ccc(Cl)cc4)nc4ccccc34)C(c3ccc(Cl)cc3)C2)cc1 (stereo not given)
inactive: RPMI-8226 leukemia 10.4% | OVCAR-8 ovarian 32.1% | OVCAR-5 ovarian 81.3% | OVCAR-4 ovarian 72.4% | SK-OV-3 ovarian 31.7% | IGROV1 ovarian 49.2% | NCI/ADR-RES ovarian 12.4% | T-47D breast 38%
active: OVCAR-3 ovarian 8.07%

COc1ccc(C(C)c2cc(OC)c(OC)c(OC)c2)cc1 (stereo not given)
active: OVCAR-3 ovarian -14.1%
inactive: RPMI-8226 leukemia 15.3% | OVCAR-8 ovarian 10.9% | OVCAR-5 ovarian 50.3% | OVCAR-4 ovarian 34.3% | SK-OV-3 ovarian 33.2% | IGROV1 ovarian 28.5% | NCI/ADR-RES ovarian 13.8% | T-47D breast 63.1%

CC(=O)Oc1c2c(nc3c1c1ccccc1n3Cc1ccccc1)-c1ccccc1C2
inactive: RPMI-8226 leukemia 73.3% | OVCAR-8 ovarian 88.4% | OVCAR-5 ovarian 97% | OVCAR-4 ovarian 83.9% | SK-OV-3 ovarian 92% | IGROV1 ovarian 81.1% | OVCAR-3 ovarian 79% | NCI/ADR-RES ovarian 85.5% | T-47D breast 56.7%
